Assay results published in PubChem BioAssay AID588405 (Sanford-Burnham Center for Chemical Genomics, 2011).
Hit rate of the full screen: of about 360,000 compounds, about 6,200 (1.7%) were called active. Many of the other results were omitted from the sample, so actives are more common in it than they were. A number with no mark means an inactive call.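 The calls were made as follows: active = inhibition of at least 50% at 20 µM; inactive = the rest.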

Assay: inhibition of PEG-3 promoter activity – cell-based, HeLa, luciferase luminescence, primary screen (AID 588405)
Conditions: HeLa PEG-Prom luciferase reporter, overnight, at 20 µM, active compounds read high

Compound | inhibition
CC(C)(C)c1nnc2sc(SCC(O)=C(C#N)c3nc4ccccc4[nH]3)nn2c1=O | 20.3%
Cc1ccc2c(Cl)c(C(=O)Nc3nn[nH]n3)sc2c1 | -5.87%
O=C(Nc1ccc(Cl)c(C(F)(F)F)c1)C1Cc2c(-c3ccccc3Oc3ccccc3)ccnc2O1 (stereo unspecified) | 26.9%
O=C(NC(Nc1nc2ccc([N+](=O)[O-])cc2s1)(C(F)(F)F)C(F)(F)F)c1ccccc1 | 68.7% (active)
CCN(CC)S(=O)(=O)c1ccc(NC(=O)c2cnc(C)cn2)cc1 | -6.33%
COc1ccc(-c2nnc(SC(C)C(=O)NC3CC3)o2)cc1 (stereo unspecified) | -27.6%
CCOC(=O)c1c(C)[nH]c(C)c1S(=O)(=O)NCCCc1ccco1 | -7.04%
N#Cc1cccc(NC(=O)COC(=O)c2ccccc2C(=O)c2ccc(Cl)c([N+](=O)[O-])c2)c1 | 108% (active)
CC(C)Nc1nc(NCCOc2ccccc2Cl)c2sccc2n1 | 34.3%
CN(Cc1ccc(C(F)(F)F)cc1)C(=O)[C@H]1O[C@@H](n2cnc3c(N)ncnc32)[C@H](O)[C@@H]1O | 6.54%
O=C(CC1Oc2ccccc2NC1=O)NCCCN1CCN(Cc2ccccc2)CC1 (stereo unspecified) | 1.93%
Cc1ccc(O)c(/C=N/NC(=O)COc2ccc3c(C)cc(=O)oc3c2)c1 | 66.5% (active)
CS/C(=C\C(=O)c1ccco1)Nc1ccccc1Cl | -49.5%
CN(C(=O)CCN1C(=O)/C(=C/c2ccccc2F)SC1=S)C1CCS(=O)(=O)C1 (stereo unspecified) | 6.96%
O=C(COc1ccc2ccccc2c1)N1CCN(C(=O)c2cccs2)CC1 | 3.04%
O=C(Cc1cccc2ccccc12)NNC(=O)Nc1ccc(Cl)cc1 | -102%
O=C(O)C1=CCCN(CCON=C(c2ccccc2)c2ccccc2)C1 | -3.93%
CCc1nc2ccc(C(=O)Nc3ccc(OC)c(OC)c3)cn2c1N(C)C(=O)c1cccc(OC)c1 | -9.49%
O=C1CCN(Cc2ccccc2)CCN1[C@H](CSc1ccccc1)c1ccccc1 | -23.1%
C/C(CC1CC(C)(C)OC1=O)=N/Nc1nc(-c2ccccc2)cs1 (stereo unspecified) | -108%
CC1(c2nnc(Cc3ccccc3)o2)CC(c2ccccc2F)=NO1 (stereo unspecified) | 7.03%

Compound | inhibition
CC1CC(=S)Nc2ccccc2N1Cc1ccccc1 (stereo unspecified) | 55.4% (active)
CC(C)C(C)NC(=O)COc1nc2ccccc2nc1N(C)C1CCCCC1 (stereo unspecified) | 2.14%
CNC(=O)c1[nH]cnc1C(=O)N[C@@H](CC(C)C)C(=O)OCc1ccccc1 | 4.89%
COc1ccc(CCNC(=O)Nc2ccc3c(c2)c(=O)n(C)n3C)cc1OC | -7.49%
COc1ccccc1CCNC(=O)C1CCN(C(=O)/C=C/c2ccccc2)CC1 | -46.9%
O=C(CC[C@H]1O[C@@H](n2ccc(=O)[nH]c2=O)[C@H](O)[C@@H]1O)N[C@H](Cc1ccccc1)C(=O)NCCCN1CCCC1=O | -0.27%
CCOC(=O)N(C)c1c(CC)nc2c(OCc3ccccc3C(=O)OC)cccn12 | 13.4%
CCC1(C)Cc2c(sc3nnn(CC(=O)Nc4ccc(Cl)cc4)c(=O)c23)CO1 (stereo unspecified) | 11.2%
CN(C)c1ccc(C2N(C)C(=O)c3ccccc3N2C)cc1 (stereo unspecified) | 17.6%
CC12CCC(=O)C=C1CCC1C2C(O)CC2(C)C1CCC2(O)C(O)CO (stereo unspecified) | 10.9%
CC(=O)Nc1ccc(NC(=O)C(C)OC(=O)c2ccccc2C(=O)c2ccc(Cl)c([N+](=O)[O-])c2)cc1 (stereo unspecified) | 93.7% (active)
O=C(O)c1ccc(N/N=C/c2ccc3ncccc3c2)cc1 | 70.7% (active)
CC(C)(C)CC(C)(C)NCC(O)COCCOc1ccc(Br)cc1 (stereo unspecified) | 103% (active)
CCCCNC(=O)c1nc(C2CCN(S(=O)(=O)c3ccc(F)c(F)c3)CC2)oc1-c1cccc(C(F)(F)F)c1 | 13.3%
COc1ccc(NC(=O)Cn2c(-c3ccc(OC)cc3)cn(-c3ccc(C)cc3)c2=O)cc1 | -103%
COc1ccc(S(=O)(=O)N2CCCCCC2)cc1C(=O)N(C)Cc1cccc(OC)c1OC | 5.19%
CCOC(=O)/C=C/C(=O)OCC(=O)NC(c1ccccc1)c1ccccc1 | 66.3% (active)
O=[N+]([O-])c1ccc(CN2CC(N3CCC(c4ccccc4)CC3)CS2(=O)=O)cc1 (stereo unspecified) | 10%
COc1ccc(C(C)(NC(C)=O)c2nc(-c3ccc(S(C)(=O)=O)cc3)cs2)cc1 (stereo unspecified) | 7.41%
Brc1ccc(-c2noc(-c3ccccc3)n2)o1 | -291%
